Screening results (PubChem BioAssay)
SARS PLP yeast: qHTS of Yeast-based Assay for SARS-CoV PLP | S. cerevisiae expressing SARS-CoV PLpro, growth rescue | Potency, µM (titrated, usually from 32.9 µM), for the others: at the top dose activity, positive = growth rescue, hits mostly activators | 330,000 tested, 0.19% active; calls by dose curve; further: potency means the concentration at half of the fitted maximal effect; 0% is about no effect; nearly all actives have a fitted effect of over 55% in size
Sm TGR block: qHTS Assay for the Inhibitors of Schistosoma Mansoni Peroxiredoxins. Schistosoma mansoni thioredoxin glutathione reductase (TGR), Q962Y6. purified TGR, DTNB reduction, TNB absorbance 405 nm. Potency, µM (series often up to 114 µM), for the others: at the highest dose activity change, negative = inhibition, most hits filed as inhibitors. 360,000 tested, 3% active; further: potency means the concentration at half of the fitted maximal effect; on the % scale 0 is the no-effect control and ±100 the full control effect; nearly all actives have a fitted effect of over 60% in size
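TGR 20 nM + NADPH 100 uM (dispensed conc.), cpd preinc 15 min RT; start with NADPH (500 uM addition) then DTNB (15 mM addition). Kinetic TNB absorbance, 405 nm filter. Four-parameter Hill fit across titration.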
HCMV antiviral: qHTS Assay for inhibitors of the human cytomegalovirus (HCMV) | HFF cells, HCMV-luciferase reporter, 72 h; stronger effect = lower value | activity change, negative = inhibition, % at 57.5 µM | 410,000 tested, 4.5% active; in the data active means activity change below about -60%; inconclusive means no clear call, values can overlap the other calls; inactive means above about -39%; further: on the % scale 0 is the no-effect control and ±100 the full control effect
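Screen run at 2 compound doses on HFFs infected with reporter HCMV, MOI 1 PFU/cell. Luciferase activity from cell lysates at 72 h post infection gave inhibition relative to buffer-only and Salinomycin wells.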
Pf growth 96h: Primary qHTS for delayed death inhibitors of the malarial parasite plastid, 96 hour incubation; P. falciparum luciferase reporter growth, 96 h; Potency, µM (series often up to 28.7 µM), for the others: top-dose activity change, negative = inhibition, actives largely listed as inhibitors; 320,000 tested, 6.9% active; AID 504834, 2011; further: potency means the concentration at half of the fitted maximal effect; on the % scale 0 is the no-effect control and ±100 the full control effect
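Two parasite generations (96 h, 37 C, 5% CO2) of compound exposure in infected erythrocytes (0.05% parasitemia, 2% hematocrit). Luciferase-reporter P. falciparum; decreased luminescence indicates inhibited growth, aimed at apicoplast-acting delayed death.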
Pf growth 48h: Primary qHTS for delayed death inhibitors of the malarial parasite plastid, 48 hour incubation; P. falciparum luciferase growth in erythrocytes, 48 h; Potency, µM (highest dose often 28.7 µM), inactives show at the top dose activity change, negative = inhibition, most hits filed as inhibitors; 310,000 tested, 5.9% active; AID 504832, 2011; further: potency means the concentration at half of the fitted maximal effect; on the % scale 0 is the no-effect control and ±100 the full control effect
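Growth was read as firefly luciferase luminescence after a 48 h, 37 C, 5% CO2 exposure of compounds to reporter-bearing P. falciparum cultures (0.1% parasitemia, 2% hematocrit final) in Albumax-supplemented RPMI 1640.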
HCV inh: qHTS Assay for Inhibitors of Hepatitis C Virus (HCV). Huh7.5.1 HCVcc-Cre infection, luciferase reporter, 44 h. Potency, µM (highest dose often 41.8 µM), without a hit: at the highest dose activity change, negative = inhibition, hits mostly inhibitors. 340,000 tested, 3.4% active; further: potency means the concentration at half of the fitted maximal effect; on the % scale 0 is the no-effect control and ±100 the full control effect
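Luciferase read-out (15 sec integration) after a 15 min room-temperature substrate step quantifies HCVcc-Cre infection. Cells, 1,000 per well, had compound added 4 h post-plating, then virus at ~0.5 moi, and were cultured 44 h.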
Numbers without * were called inactive; ? = inconclusive; . = not tested or not shown; [ ] = remark or other dose. Most compounds without a hit are left out; they make up all but 15% or so of the library. Unless noted, the call rests on the fitted dose curve; in most records, active means well fitted curve in the direction sought with a large enough effect; inconclusive means small, poorly fitted or top-dose-only effect, or another doubt; inactive means no such curve, though single readings can be large; an effect the other way counts as inactive or inconclusive.

SMILES | SARS PLP yeast | Sm TGR block | HCMV antiviral | Pf growth 96h | Pf growth 48h | HCV inh
CCN(Cc1nc2ccccc2c(=O)[nH]1)C(=O)c1cccc(S(=O)(=O)N2CCc3ccccc32)c1 | 2% | -9% | -21 | ? | 10µM* | ?
CCOc1ccc(C(=O)NC(=S)Nc2ccccc2N2CCC(C)CC2)cc1[N+](=O)[O-] | 1% | 8% | -97* | . | ? | ?
CCN(CC)c1ccc(/C=C(\C#N)C(=O)c2ccc(Br)cc2)cc1 | -2% | -5% | -65* | 9% | 0% | 10%
CC(C)Cc1nc2oc3c(NCCCN4CCOCC4)ncnc3c2c2c1CCC2 | 1% | 0% | ? | ? | ? | 10µM*
Cc1ccc(NC(=O)C2CCN(c3nc4ccccc4nc3C(F)(F)F)CC2)cc1F | . | 12% | -3 | . | . | .
CCC(C)NC(=S)Nc1ccc2nc(N3CCN(CC)CC3)cc(C)c2c1 (stereo not given) | 1% | ? | -30 | ? | 0% | ?
O=C(Cc1ccccc1)NC(Oc1ccccc1Cl)C(Cl)(Cl)Cl (stereo not given) | 1% | 32µM* | -23 | ? | -10% | -8%
O=C(c1ccccc1)c1c[nH]c(C(=O)NNc2ccccc2)c1 | -2% | -21% | ? | -11% | -14% | -11%
Cc1ccc(NC2CCCN(C(=O)c3cccs3)C2)cc1C (stereo not given) | -2% | -22% | -30 | 8% | 7% | -7%
Cc1nc(NC(=O)C23CC4CC(CC(C4)C2)C3)sc1Cc1ccc2c(c1)OCO2 | -20% | 1% | 81 | 1.7µM* | ? | ?
COc1ccc(C(CNC(=O)CCNS(=O)(=O)c2ccc(Br)cc2)N2CCCC2)cc1 (stereo not given) | -4% | -8% | -23 | 2.1µM* | 4.1µM* | ?
Cc1cccc(-c2nnc(SCc3cc(=O)c4cccc(Cl)c4[nH]3)n2C)c1 | . | 1% | ? | . | . | .
CCCSc1nc(-c2ccc(OC)cc2)cc(-c2ccccc2OC)c1C#N | . | 4% | 30 | . | . | .
CC12CCC(O)CC1=CCC1C2CCC2(C)C3=NN=CC3CC12 (stereo not given) | . | . | -13 | . | . | 10%
COc1cc(C2CC(=O)Nc3c2c(=O)n(C)c(=O)n3C)cc(OC)c1OC (stereo not given) | . | 16% | 3 | . | . | .
COc1ccc(C(=O)CNc2ccc(C)cc2C)cc1 | -3% | 10% | 30 | 62% | 78% | -9%
O=C(N/N=C/c1ccc(-c2ccccc2Cl)o1)c1ccccc1 | -2% | 9% | -33 | -5% | ? | 13µM*
COc1ccc(C(=O)c2oc3ccccc3c2NC(C)=O)cc1 | -2% | -4% | 3 | ? | 22% | 6.3µM*
C(=N\Nc1ccccn1)/c1c[nH]c2ccccc12 | -1% | 11% | -68* | 1% | 95% | -24%
Cn1c(=O)oc2cc(S(=O)(=O)NCCC(=O)Nc3ccc(F)cc3F)ccc21 | . | -3% | 9 | . | . | .
Cc1cnc(C(=O)OCC(=O)NCc2ccc(Cl)cc2)cn1 | 1% | . | 0 | . | . | 16%
O=C(CSc1nc2cc(S(=O)(=O)N3CCOCC3)ccc2o1)NC1CCCc2ccccc21 (stereo not given) | -2% | 3% | -19 | ? | 9.3µM* | ?
Cc1ccc(S(=O)(=O)N2CCCCC2)cc1 | 1% | -17% | -27 | 18% | . | 6%
COc1ccc(CNc2nc(-c3ccccc3)nn2S(=O)(=O)c2ccccc2)cc1 | . | 8% | 74 | . | . | .
Cc1ccc(C)c(NC(=O)CN(C)C(=O)c2cc3ccccc3oc2=O)c1 | 1% | . | 90 | . | . | 5%
SMILES | SARS PLP yeast | Sm TGR block | HCMV antiviral | Pf growth 96h | Pf growth 48h | HCV inh
COc1ccccc1NC1CCCCC1NS(=O)(=O)c1ccccc1 (stereo not given) | 7% | -18% | ? | ? | -13% | -3%
CN(c1ccccc1)S(=O)(=O)c1cccc(NC(=O)c2cncc(Br)c2)c1 | -3% | 8% | 0 | 8.3µM* | 10µM* | ?
C=Cn1ccnc1P(=S)(c1ccn(C)c1)c1nccn1C=C | -6% | 2% | 9 | 7.4µM* | -1% | 12%
COc1ccc2nc(-c3ccccc3)nc(C3CCCCC3)c2c1 | 2% | 0% | -3 | 55% | 33% | ?
C[C@H](CO)N1C[C@H](C)[C@@H](CN(C)Cc2ccccc2)Oc2c(NC(=O)c3ccncc3)cccc2C1=O | -3% | . | -2 | . | . | ?
Cc1c(C(=O)NCc2ccc([N+](=O)[O-])cc2)sc(=O)n1Cc1ccc(-c2ccccc2)cc1 | . | . | -84* | . | . | .
Nc1ccc(C(=O)N/N=C\c2cc(N=Nc3cccc4ccccc34)ccc2O)cc1 | -3% | -21% | -102* | 3% | 2.9µM* | 11µM*
COc1ccc(CCNC(=O)c2cccc(S(=O)(=O)N3CCc4ccccc4C3)c2)cc1 | -5% | -1% | -3 | ? | 9.3µM* | 14µM*
Cc1c(C(=O)NCc2ccc3c(c2)OCO3)sc(=O)n1Cc1ccc(-c2ccccc2)cc1 | . | . | -67* | . | . | .
Cc1cccc2cc(C#N)c(N3CCN(C)CC3)nc12 | -10% | 5% | -31 | -1% | -11% | 10µM*
Cc1cnc(NC(=O)/C=C/c2ccc(Br)o2)s1 | 0% | -1% | 0 | 35% | 111% | 5%
O=S(=O)(c1ccc2ccccc2c1)N1CCN(C(=S)Nc2ccc(F)c(Cl)c2)CC1 | 7% | 4% | ? | 0.33µM* | 1µM* | ?
CCCCn1nc(CC(=O)NCCN(CC)CC)c2ccccc2c1=O | 0% | 2% | -11 | 27% | 13% | -12%
CCOC(=O)C1C(=O)N(C)C2(C)CC1c1ccccc1O2 (stereo not given) | 3% | -22% | -3 | ? | 7% | 7%
COc1ccc(CNC(=O)Cc2c(C(=O)O)c(C)cn2C)cc1 | . | 1% | 9 | . | . | .
COc1ccc(C(=O)Oc2ccc(N(C)S(=O)(=O)c3ccccc3)cc2)cc1[N+](=O)[O-] | ? | -4% | -99* | 51% | 8% | -8%
